Compound activity: PubChem, several laboratories
BoNT A protease: blocks Botulinum neurotoxin A light chain protease; multiplex microsphere protease substrate cleavage, flow cytometry; inhibition, % at 10 µM; 0.17% of 360,000 active; AID 588499
FBA Mtb inh: inhibitors of M. tuberculosis fructose-bisphosphate aldolase; purified M. tuberculosis FBA, fluorescence read-out; P9WQA3; 2.3% of 360,000 active; inhibition, % at 1 µM; in the data active = inhibition above about 27%
GDH-TPI counter: counter-screen for M. tuberculosis FBA inhibitors: GDH-TPI coupled enzymes. 1.2% of 360,000 active. inhibition, % at 4.8 µM. GDH-TPI coupled enzyme counterscreen, NADH absorbance. AID 588335; in the data active = inhibition above about 30%
Anthrax LF inh2: inhibitors of Bacillus anthracis lethal factor protease. 0.12% of 360,000 active. inhibition, % at 10 µM. multiplex microsphere protease cleavage assay, LF. P15917. AID 588501
Target sequence (P15917 whole entry, looked up): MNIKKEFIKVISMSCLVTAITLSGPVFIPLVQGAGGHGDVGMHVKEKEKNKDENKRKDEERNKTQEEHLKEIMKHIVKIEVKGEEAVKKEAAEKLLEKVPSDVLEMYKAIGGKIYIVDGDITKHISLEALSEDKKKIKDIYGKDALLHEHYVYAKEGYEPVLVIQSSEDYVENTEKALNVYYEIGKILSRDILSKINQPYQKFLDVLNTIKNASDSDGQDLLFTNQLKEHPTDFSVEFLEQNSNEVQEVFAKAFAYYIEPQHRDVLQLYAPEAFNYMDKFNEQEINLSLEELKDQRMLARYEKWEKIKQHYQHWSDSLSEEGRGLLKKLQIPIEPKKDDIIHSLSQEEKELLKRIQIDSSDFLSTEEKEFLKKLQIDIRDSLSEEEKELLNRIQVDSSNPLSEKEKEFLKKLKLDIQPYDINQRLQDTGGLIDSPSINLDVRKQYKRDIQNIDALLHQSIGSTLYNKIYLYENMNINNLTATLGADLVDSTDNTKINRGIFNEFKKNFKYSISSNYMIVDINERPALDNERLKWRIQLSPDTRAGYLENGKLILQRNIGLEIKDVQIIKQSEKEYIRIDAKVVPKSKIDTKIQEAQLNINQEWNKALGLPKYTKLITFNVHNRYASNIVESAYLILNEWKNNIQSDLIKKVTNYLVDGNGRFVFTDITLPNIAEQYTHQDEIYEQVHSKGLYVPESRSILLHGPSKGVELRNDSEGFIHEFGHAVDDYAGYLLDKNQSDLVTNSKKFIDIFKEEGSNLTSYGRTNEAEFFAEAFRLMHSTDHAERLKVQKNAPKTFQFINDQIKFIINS
BoNT F protease: BoNT F light chain protease inhibition; Multiplex microsphere protease cleavage assay, flow cytometry; inhibition, % at 10 µM; 0.22% of 360,000 active; AID 588497; in the data active = inhibition above about 35%, passing the limit was not always enough; inconclusive = no clear call, values can overlap the other calls
Autofluor counter: flagged as autofluorescent in microsphere protease counterscreen; AID 624483; compound autofluorescence counterscreen, microsphere flow cytometry; stronger effect = higher value; 3.1% of 360,000 active; fluorescence intensity (concentration not given with the values); in the data active = fluorescence intensity above about 16000; inconclusive = no clear call, values can overlap the other calls
Each line names hits and unclear results; the compound was inactive in the other large screens. This is a sample that favours compounds with a hit; in the whole collection about 6.7% have one here. Rule as the data show it, unless noted: active = inhibition above about 30%; inconclusive = no clear call, values can overlap the other calls; inactive = below that.

CCOc1cc(-c2nnc(-c3ccco3)o2)cc(OCC)c1OCC	none
CN(C)CCNC(=O)c1cc2c(s1)-c1ccccc1OC2	FBA Mtb inh active, GDH-TPI counter 32
CCOC(=O)c1c(C)c(C(=O)N2CCN(c3cccc(Cl)c3)CC2)c(C)n1C	none
CCc1c(C)[nH]n(-c2ccc(Oc3ccccc3)c(S(=O)(=O)O)c2)c1=O	BoNT A protease inconclusive, Autofluor counter 22582
CCOC(=O)Cn1nnnc1CN(Cc1cccs1)Cc1cc2cc(C)ccc2[nH]c1=O	Autofluor counter 16529
COc1cc(C(=O)Nc2ccc(-c3nnc(-c4ccco4)o3)cc2)cc(OC)c1OC	none
COc1ccc(/C=C/C(=O)N(C(C)C)C(C)C)cc1Br	none
COc1cc2cc(Oc3ccc4ccc(=O)oc4c3)c(=O)oc2cc1OC1OC(COC(=O)CC(C)(O)CC(=O)O)C(O)C(O)C1O (stereo not drawn)	GDH-TPI counter 32.4
Cn1c(=O)cc(OCC(=O)NCc2ccccn2)c2ccccc21	none
CN1CCN(C(=O)c2cc3ccccc3oc2=O)CC1	none
COC(=O)C1=C(C)OC(N)=C(C#N)C1c1ccccc1F (stereo not drawn)	none
O=C(NC(=S)Nc1nc(-c2ccc(Br)cc2)cs1)c1cccnc1	Autofluor counter 23721
COc1ccc(N2CCN(S(=O)(=O)c3c(C)noc3/C=C/N(C)C)CC2)cc1	GDH-TPI counter 39.9
COc1ccc(NC(=O)N/C=C/c2ccc(Cl)cc2)cc1	none
CCC1=C(OC(=O)N(CC)CC)N2C(=O)OC(=NCCOC)[C@]2(Cc2ccccc2)[C@H]2C1=CC[C@H]1C(=O)N(C)C(=O)[C@H]12	none
COc1cccc(-c2nnc(NC(=O)c3ccco3)s2)c1	GDH-TPI counter 41
Cc1cc(C)n2nc(SCC(=O)N3CCC4(CC3)OCCO4)nc2n1	Autofluor counter 19682
COc1cc(OC)c(OC)cc1CN1CCN(c2ccccc2OC)CC1	BoNT A protease inconclusive, Autofluor counter 24136
Cc1cccc(NC(=O)CC2Nc3cccc4cccc(c34)NC2=O)c1 (stereo not drawn)	BoNT A protease inconclusive, Autofluor counter 17191
O=C(NC1CCCC1)c1ccc(CSCc2ccccc2F)o1	Autofluor counter 23171
Cc1ccc(OCc2nnc(NC(=O)c3ccco3)s2)cc1	none
CCC(=O)Nc1ccc2c(c1)ncn2C	none
COc1ccccc1C(=O)Nn1c(C2CCC2)nc2ccccc2c1=O	BoNT A protease inconclusive, Autofluor counter 23194
O=C(c1ccc(CS(=O)(=O)c2cccc(C(F)(F)F)c2)o1)N1CCN(c2ccccn2)CC1	BoNT A protease inconclusive, Autofluor counter 23435
Cc1ccc(-n2c(O)c(C=NCCC3=CCCCC3)c(=O)[nH]c2=O)cc1	none
CC1CCCCN1C(=O)Cn1c(=O)n(CCC(=O)NCc2ccco2)c(=O)c2sccc21 (stereo not drawn)	Autofluor counter 19227
CCc1nnc(NC(=O)C2CCN(c3nc(C)cc(C)n3)CC2)s1	Autofluor counter 24756
Cn1ccc2c(N3CCOCC3)cc3c(c21)C1CCC3O1 (stereo not drawn)	none (no result: GDH-TPI counter)
Cc1ccc(NC(=O)N2CCN(c3ccccn3)CC2)cc1	Autofluor counter 22825
N#C/C(=C(/O)c1ccc(C(=O)c2ccccc2)cc1)c1nc2ccccc2[nH]1	none
O=C(COc1ccccc1-c1ccccc1)NCCN1C(=O)S/C(=C\c2cccnc2)C1=O	none
CC12CCC(CC1O)C2C(=O)O (stereo not drawn)	none
Cc1cccc(NC(=O)NCC(F)(F)F)n1	BoNT A protease inconclusive, Autofluor counter 19660
CC(=O)Nc1ccc(NC(=O)CC2Nc3cccc4cccc(c34)NC2=O)cc1 (stereo not drawn)	none (no result: BoNT A protease, Anthrax LF inh2, BoNT F protease, Autofluor counter)
Cn1c(=O)c2c(ncn2CC(=O)Nc2ccccc2)n(C)c1=O	none
O=C(COc1ccccc1Br)c1ccc(O)cc1O	GDH-TPI counter 44
CC1CCN(S(=O)(=O)c2ccc(NC(=O)c3ccco3)cc2)CC1	none
Cc1cc(OCC(=O)OC(C)C)c2c3c(c(=O)oc2c1)CCCC3	none
CCN(CC)CC(C)OC(=O)c1cc(OC)c(OC)c(OC)c1 (stereo not drawn)	BoNT A protease inconclusive, Autofluor counter 19405
CCC(C)[C@H](NC(=O)C1CCN(C(=O)[C@H](Cc2ccccc2)NC(=O)OC(C)(C)C)CC1)C(=O)O (stereo partly drawn)	none
COc1ccc(CN2CC(C(=O)NCCCN3CCOCC3)CC2=O)cc1 (stereo not drawn)	Autofluor counter inconclusive
C=CCN1CCN(C(=O)c2ccc(-c3ccccc3)cc2)CC1	none
CC1(C)Cc2nc3oc4c(NCCCN5CCOCC5)ncnc4c3cc2CO1	BoNT F protease inconclusive
CCOC(=O)c1c(NC(=O)CN2C(=O)NC3(CCC(C)CC3)C2=O)sc(C(=O)N(C)C)c1C (stereo not drawn)	none
CCCCCc1nc2ccccc2c(=O)n1-c1ccc(Cl)cc1[N+](=O)[O-]	Autofluor counter 23302
COc1ccc(NC(=O)N2CCn3c2nc2ccccc23)cc1	Autofluor counter 19709
COC(=O)C1=C(c2ccc(OC(F)(F)F)cc2)C[C@@H]2CC[C@H]1N2C(=O)NCCc1ccccc1	GDH-TPI counter 58
O=C(NCCc1cccs1)C1CC(c2cccc([N+](=O)[O-])c2)=NO1 (stereo not drawn)	none
